In all, about 300,000 compounds went through this assay and about 22,000 (7.3%) were called active. Inconclusive results (about 2%) are left out. This excerpt belongs to a sample that is enriched for actives. A number with no mark means an inactive call. Rule as the data show it: active = activity score below about -60%; inconclusive = mostly about -28% to -61%; inactive = positive scores.

This test can be described thus: Activators via SNCA 5'UTR binding, MLPCN (AID 1814). To be noted: alpha-synuclein 5'UTR reporter, activators screen; active compounds read low; tested at 7.5 µM.
For `O=C(/C=C/c1ccco1)Nc1cccc(-c2nc3ccccc3[nH]2)c1`, the activity score is -143% (active).
On to `C=CCN(C(=O)Nc1ccc2oc(C)nc2c1)c1ccccc1`, for which the activity score was -65.8% (active).
In the case of `CNc1[nH]ncc1[N+](=O)[O-]`, the activity score was -74.2% (active).
The same measure for `CCCCOC(=O)c1[nH]c(C)c(C(=O)OC)c1C`: -134% (active).
Under `Cc1ccc2nc(N3CCN(C(=O)c4ccco4)CC3)sc2c1` stands -216% (active).
Under `Fc1ccccc1COc1cccc2cccnc12` stands -134% (active).
Regarding `COc1ccc2[nH]c(C(=O)Nc3ccccc3Cl)cc2c1`, the activity score is -132% (active).
For the compound `O=C(Nc1ccc2c(c1)OCCO2)c1ccoc1`, the activity score is -84.8% (active).
Under `CCn1c2ccccc2c2cc(NC(=O)C/C(C)=N/NC(=O)c3ccccc3N)ccc21` stands -110% (active); under `CC(c1ccccn1)N(C)C(=O)c1ccc2nc(Cc3cccc(Cl)c3)oc2c1` (stereo unspecified), -80.8% (active).
Take `CCCOc1ccc(-c2nc(N)n[nH]2)cc1`: the activity score is -93.7% (active).
Under `Cc1cccc(NC(=O)/C=C/c2ccc3c(c2)OCO3)n1` stands -88% (active); under `Cc1ccc(OCC(=O)Nc2ccc(-c3nc4ncccc4o3)cc2)cc1`, -85.6% (active); under `C/C(=N\NC(=O)c1ccccc1F)c1ccccn1`, 83%.
In the case of `S=C(NCCc1ccccc1)NCC1CCCO1` (stereo unspecified), the activity score is -78.2% (active).
As to `CC(C)(C)C(=O)Nc1ccc(C(=O)N/N=C/c2ccccc2OC(=O)c2ccc(Cl)cc2Cl)cc1`, the activity score is 65.2%.
Regarding `O=[N+]([O-])c1ccc2c(c1)C(O)n1nc(-c3ccccc3)nc1S2` (stereo unspecified), the activity score was -63.3% (active).
The same measure for `Cc1nc(NC(=O)c2ccc3c(c2)OCCO3)ccc1Br`: -116% (active); for `COc1ccc(/C=C/C(=O)Nc2ccc(C34CC5CC(CC(O)(C5)C3)C4)cc2)cc1OC`: 76.5%.
Take `N#CC(=C1SC=CS1)c1nc(-c2ccccc2)cs1`: the activity score was -305% (active).
Take `COc1ccc2nc(NC(=O)NC3CCCCC3)sc2c1`: the activity score was -186% (active).
The same measure for `Cc1cccc(N=Nc2c(C)[nH]n(-c3ccccc3)c2=O)c1`: -126% (active); for `Cc1ccc(-c2csc(NC(=O)c3cnccn3)n2)cc1C`: -97.7% (active).
The same measure for `Cc1c(C(=O)OC(C)C)sc(NC(=O)c2cccnc2)c1C#N`: -80.1% (active).
Under `CC(C)Cc1cc(C(=O)Nc2cc(Br)ccc2O)no1` stands -135% (active); under `O=C(O)c1ccccc1CSc1nc2ccccc2s1`, -62.9% (active).
On to `O=C(Nc1ccc(N2CCOCC2)cc1)c1ccc2c(c1)OCO2`, for which the activity score was -121% (active).
Turning to `CCOc1ccc2nc(Nc3nc4ccc(NC(C)=O)cc4s3)sc2c1`, the activity score was -88.4% (active).
The same measure for `O=C(CN1CCCCCC1)Nc1ccc(Br)cc1Br`: -101% (active).
Under `N#Cc1cccc(NC(=O)COC(=O)c2ccccc2C(=O)c2ccc(Cl)c([N+](=O)[O-])c2)c1` stands -63.7% (active); under `CCOC(=O)C1C(=O)C=C(c2ccc(OC)cc2)CC1c1ccco1` (stereo unspecified), -74.2% (active).
The same measure for `O=C(NCCCN1CCOCC1)c1cc(-c2ccccc2F)no1`: -121% (active); for `O=C(Nc1ccon1)c1sc2ccccc2c1Cl`: -179% (active).
On to `COc1cccc(NC(=S)NCc2ccccn2)c1`, for which the activity score is -101% (active).
With `c1c2c(cc3sc(N4CCCCC4)nc13)OCCO2`, the activity score was 107%.
For the compound `C/C(=N\NC(=O)OC(C)(C)C)c1ccc[nH]1`, the activity score is -122% (active).
The same measure for `CCN1CCN(C(=O)CSc2ccc(C)cc2)CC1`: -69.7% (active).
For the compound `CC(=O)Nc1cccc(-c2csc(Nc3cccc(C)n3)n2)c1`, the activity score was -234% (active).
The same measure for `O=C(Nc1cccc(-c2nc3ncccc3o2)c1)c1ccco1`: -72.9% (active); for `COc1ccc(Nc2oc(-c3ccccc3Cl)nc2C#N)cc1`: -108% (active).
Under `S=C(NCCc1ccccc1)Nc1ccccc1` stands -89.3% (active); under `Cc1ccc(N)cc1-n1c(C)ccc1C`, -77.6% (active); under `COC(=O)c1c(C)[nH]c(C(=O)/C=C/c2ccc(Cl)cc2)c1C`, -131% (active).
In the case of `O=C(Nc1cccc(Cl)c1)Nc1ccccc1NS(=O)(=O)c1cccs1`, the activity score was -81.4% (active).
The same measure for `Cc1ccc(Cl)c(OCC(=O)N2CCc3ccccc3C2)c1`: -117% (active); for `O=C(c1nnc(-c2ccc(Cl)cc2)o1)C1CCCC1`: -86.2% (active).
Under `COc1ccc(Cc2nnc(N/N=C/c3ccccc3O)[nH]c2=O)cc1OC` stands 91.4%; under `c1ccc(CCc2nc(-c3ccncc3)no2)cc1`, -99% (active).
As to `Cc1cccc(N2C(=O)C3C(c4ccccc4)OC4(C(=O)c5ccccc5C4=O)C3C2=O)c1` (stereo unspecified), the activity score is -66.3% (active).
The same measure for `C=CCn1c(SCC(N)=O)nnc1-c1cc2c(s1)CCC(CC)C2` (stereo unspecified): -137% (active); for `Oc1ccccc1CNc1ncc(Br)cc1Br`: -62.4% (active).
Turning to `O=C(c1ccc(F)cc1)n1c(=S)nc2ccccn21`, the activity score was -171% (active).
For `Cc1ccc(Nc2nc(N)nc(CSc3nnc(C)s3)n2)cc1`, the activity score is -63.8% (active).
On to `Cc1ccc(/C=N/NC(=S)NC2CCCCC2)o1`, for which the activity score is -135% (active).
For `CC[C@]1(O)CC2CN(CCc3c([nH]c4ccccc34)[C@@](C(=O)OC)(c3cc4c(cc3OC)N(C=O)[C@H]3[C@@](O)(C(=O)OC)[C@H](OC(C)=O)[C@]5(CC)C=CCN6CC[C@]43[C@@H]65)C2)C1` (stereo partly specified), the activity score is 102%.
On to `CC(=O)c1ccc(NC(=O)CCc2nnc3ccc(NCc4ccco4)nn23)cc1`, for which the activity score was -95.3% (active).
Under `O=C(/C=C/c1cnc2ccccc2n1)NC1CCCCCC1` stands -94.3% (active); under `O=C(N/N=C/c1ccc([N+](=O)[O-])cc1)c1c[nH]c2ccccc12`, -66.7% (active).
Under `Cc1nc2cc(NCc3cccs3)ccc2n1C` stands -107% (active); under `C/C(=N\NC(=O)Cc1ccc(Cl)cc1)c1ccccn1`, 85.6%; under `CC(C)(C)c1ccc(OC2=CS(=O)(=O)c3ccccc32)cc1`, -110% (active).
Regarding `COc1ccc(C(=O)CCc2ccccc2O)c(OC)c1`, the activity score was -128% (active).
Under `Cc1ccc(-c2nc(-c3cccnc3)sc2CC(=O)Nc2ccc(C)c(Cl)c2)cc1` stands 54.1%; under `Cc1ccc(NC(=O)c2cc(-c3ccccc3O)n[nH]2)cc1C`, -129% (active); under `C/C(=N/Nc1nc(-c2ccccc2)c(CC(=O)O)s1)c1ccccc1`, -168% (active).
Take `O=c1c2cc(-c3ccccc3)sc2nc2n1N=C(c1cccs1)CS2`: the activity score was -105% (active).

These data come from PubChem BioAssay AID1814 (Broad Institute, 2009).
